In PubChem BioAssay one finds composite z-score and z-score data, which are given here for 13 molecules.

The source made the active and inactive calls.

Experiment [1] is described as follows: small molecules captured by biotinylated probe aFSTL3 – biochemical, small-molecule microarray, fluorescence 635/667, stem cell growth factor project, primary screen (AID 1064).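 Also: measures binding of the biotinylated anti-FSTL3 antibody to printed compounds.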 To be noted: higher = more signal.
Experiment [2] is described as follows: binders from COS7 lysate, DM2A8 probe, primary screen, torsin A project, cell lysate, small-molecule microarray, fluorescence 635/667 (AID 1065). To be noted: higher = more signal, COS7 lysate expressing mutant human TOR1A.
Experiment [3] is described as follows: small molecules captured by biotinylated probe aFGF2 – biochemical, small-molecule microarray, fluorescence 635/667, stem cell growth factor project, primary screen (AID 1067).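 Also: measures binding of biotinylated aFGF2 protein to printed compounds on slides; z-score merges feature fluorescence and signal-to-noise across triplicate slides.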 To be noted: higher = more signal.
A short description of experiment [4]: small molecules captured by biotinylated probe aFGF10 – biochemical, small-molecule microarray, fluorescence 635/667, stem cell growth factor project, primary screen (AID 1071).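 Also: score merges 667 nm spot intensity and signal to noise from triplicate slides.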 To be noted: higher = more signal.
Experiment [5] deals with Neurogenic locus notch homolog protein 2 (Homo sapiens) (UniProt Q04721). Nature of the experiment: small molecules binding Notch2 protein – biochemical, small-molecule microarray, 635 nm fluorescence, stem cell growth factors, primary screen (AID 1073). The note with it: higher = more signal.
Experiment [6] addresses Pro-neuregulin-1, membrane-bound isoform (Homo sapiens) (UniProt Q02297). Nature of the experiment: small molecules binding neuregulin-1 protein – biochemical, small-molecule microarray, fluorescence 635/667, psychiatric disease protein project, primary screen (AID 1075).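 Also: score combines 667 nm spot fluorescence with signal to noise.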 To be noted: NRG1 binding, 635 nm fluorescence, higher = more signal.
Experiment [7] has as its system Neuregulin-1 EGF-like domain. Nature of the experiment: small molecules binding NRG1 EGF domain – biochemical, small-molecule microarray, 635 nm fluorescence, primary screen (AID 1081).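 Also: binding of the protein to compounds printed on small-molecule microarray slides.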 The note with it: higher = more signal.
Experiment [8] can be described thus: FRG1 expression reporter modulators in myotubes – cell-based, C2C12 myotubes, firefly/Renilla luciferase, luminescence, FRG1 inhibition for FSHD, primary screen (AID 1084). To be noted: FRG1 promoter luciferase, higher = more signal, called active from +8 up or from −8 down.
Experiment [9] is described as follows: small molecules captured by biotinylated probe aFST – biochemical, small-molecule microarray, fluorescence 635/667, stem cell growth factor project, primary screen (AID 1086).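 Also: score merges 667 nm fluorescence with signal-to-noise of each printed compound spot.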 To be noted: higher = more signal.
A short description of experiment [10]: binders of probe aHhip on microarray, primary screen, stem cell growth factor project, biochemical, small-molecule microarray, fluorescence 635/667 (AID 1087).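 Also: score merges spot fluorescence at 667nm with spot signal to noise ratio.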 To be noted: higher = more signal.

Chain of Pro-neuregulin-1, membrane-bound isoform (Homo sapiens) (Q02297 whole entry, looked up, the tested form may be a part, canonical isoform): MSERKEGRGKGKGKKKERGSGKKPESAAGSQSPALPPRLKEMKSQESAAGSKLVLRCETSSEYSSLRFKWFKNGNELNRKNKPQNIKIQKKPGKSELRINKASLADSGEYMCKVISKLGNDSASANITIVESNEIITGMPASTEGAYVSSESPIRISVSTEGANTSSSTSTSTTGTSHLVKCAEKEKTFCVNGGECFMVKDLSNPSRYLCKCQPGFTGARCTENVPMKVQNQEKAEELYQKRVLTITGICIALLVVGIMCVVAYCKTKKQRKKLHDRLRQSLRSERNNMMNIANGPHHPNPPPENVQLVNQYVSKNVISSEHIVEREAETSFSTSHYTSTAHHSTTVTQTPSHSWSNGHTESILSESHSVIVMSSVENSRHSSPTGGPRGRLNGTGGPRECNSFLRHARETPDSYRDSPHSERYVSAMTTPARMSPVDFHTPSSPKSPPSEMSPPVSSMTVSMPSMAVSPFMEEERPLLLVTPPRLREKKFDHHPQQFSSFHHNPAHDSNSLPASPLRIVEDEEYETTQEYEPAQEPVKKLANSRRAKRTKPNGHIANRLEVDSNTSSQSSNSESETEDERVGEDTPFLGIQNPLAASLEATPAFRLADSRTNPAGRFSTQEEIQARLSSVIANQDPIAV
Chain of Neurogenic locus notch homolog protein 2 (Homo sapiens) (Q04721 whole entry, looked up, canonical isoform): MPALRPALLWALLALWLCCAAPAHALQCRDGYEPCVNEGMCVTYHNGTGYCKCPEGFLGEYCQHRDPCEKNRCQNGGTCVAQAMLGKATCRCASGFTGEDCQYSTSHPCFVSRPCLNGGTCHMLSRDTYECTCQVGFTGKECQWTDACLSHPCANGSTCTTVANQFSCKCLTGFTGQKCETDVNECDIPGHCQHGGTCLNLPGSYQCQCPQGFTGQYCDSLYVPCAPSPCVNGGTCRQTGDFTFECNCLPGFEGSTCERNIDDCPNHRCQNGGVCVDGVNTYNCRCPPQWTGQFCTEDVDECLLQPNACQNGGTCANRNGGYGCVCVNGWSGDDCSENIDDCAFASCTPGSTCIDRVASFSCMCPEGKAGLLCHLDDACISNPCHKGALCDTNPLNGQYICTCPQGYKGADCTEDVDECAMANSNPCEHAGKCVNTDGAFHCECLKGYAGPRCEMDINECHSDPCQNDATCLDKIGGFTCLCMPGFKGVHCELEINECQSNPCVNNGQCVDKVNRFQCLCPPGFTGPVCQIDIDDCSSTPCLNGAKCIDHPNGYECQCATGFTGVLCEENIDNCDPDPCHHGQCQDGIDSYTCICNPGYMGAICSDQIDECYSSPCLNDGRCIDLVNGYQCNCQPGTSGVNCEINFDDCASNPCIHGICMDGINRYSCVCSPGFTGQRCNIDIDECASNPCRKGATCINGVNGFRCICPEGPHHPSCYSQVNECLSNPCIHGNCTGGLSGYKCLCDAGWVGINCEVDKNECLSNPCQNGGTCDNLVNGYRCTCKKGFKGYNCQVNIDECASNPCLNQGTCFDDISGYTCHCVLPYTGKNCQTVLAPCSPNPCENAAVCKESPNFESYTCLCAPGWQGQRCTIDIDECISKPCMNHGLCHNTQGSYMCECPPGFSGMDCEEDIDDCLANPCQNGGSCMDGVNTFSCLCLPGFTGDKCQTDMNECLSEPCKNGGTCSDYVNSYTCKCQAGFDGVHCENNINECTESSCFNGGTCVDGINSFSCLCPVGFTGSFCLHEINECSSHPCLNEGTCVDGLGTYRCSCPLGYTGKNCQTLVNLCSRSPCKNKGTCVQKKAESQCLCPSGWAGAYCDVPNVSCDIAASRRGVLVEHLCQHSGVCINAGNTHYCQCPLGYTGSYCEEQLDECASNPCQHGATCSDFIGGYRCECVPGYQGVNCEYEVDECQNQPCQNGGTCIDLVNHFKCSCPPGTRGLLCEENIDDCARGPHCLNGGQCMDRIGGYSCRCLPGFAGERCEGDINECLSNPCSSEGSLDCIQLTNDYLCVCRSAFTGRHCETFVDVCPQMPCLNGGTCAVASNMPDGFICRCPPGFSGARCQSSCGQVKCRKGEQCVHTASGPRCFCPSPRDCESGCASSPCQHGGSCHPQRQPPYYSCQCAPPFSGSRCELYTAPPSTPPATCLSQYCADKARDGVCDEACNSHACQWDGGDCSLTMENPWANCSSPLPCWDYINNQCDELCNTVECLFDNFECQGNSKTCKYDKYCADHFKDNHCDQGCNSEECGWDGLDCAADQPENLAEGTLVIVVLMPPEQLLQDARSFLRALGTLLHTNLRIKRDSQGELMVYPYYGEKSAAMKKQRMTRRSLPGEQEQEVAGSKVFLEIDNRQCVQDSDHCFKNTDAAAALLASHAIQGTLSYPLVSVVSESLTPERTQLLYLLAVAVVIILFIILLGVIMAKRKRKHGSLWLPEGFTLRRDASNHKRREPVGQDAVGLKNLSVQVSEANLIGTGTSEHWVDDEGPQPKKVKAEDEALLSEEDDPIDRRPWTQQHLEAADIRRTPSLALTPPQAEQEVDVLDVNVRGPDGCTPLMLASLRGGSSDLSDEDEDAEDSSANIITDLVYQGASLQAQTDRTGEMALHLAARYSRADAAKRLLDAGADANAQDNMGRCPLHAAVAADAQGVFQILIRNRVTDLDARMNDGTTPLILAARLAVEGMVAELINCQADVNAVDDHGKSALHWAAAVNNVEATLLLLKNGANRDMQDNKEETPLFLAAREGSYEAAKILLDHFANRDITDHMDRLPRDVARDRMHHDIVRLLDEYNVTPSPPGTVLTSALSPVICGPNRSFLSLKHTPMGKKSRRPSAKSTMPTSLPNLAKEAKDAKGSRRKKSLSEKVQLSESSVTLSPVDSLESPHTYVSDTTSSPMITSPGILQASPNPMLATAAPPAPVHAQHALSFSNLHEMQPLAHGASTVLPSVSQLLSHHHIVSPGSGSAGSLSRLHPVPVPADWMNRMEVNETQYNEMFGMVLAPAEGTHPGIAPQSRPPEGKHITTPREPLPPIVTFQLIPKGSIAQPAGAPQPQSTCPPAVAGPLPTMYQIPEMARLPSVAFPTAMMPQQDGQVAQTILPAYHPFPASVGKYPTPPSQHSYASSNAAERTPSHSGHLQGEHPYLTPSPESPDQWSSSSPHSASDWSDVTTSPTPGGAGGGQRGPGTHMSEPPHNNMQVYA

Regarding `COCCOC(=O)N1C(=O)[C@@]2(c3cc(C#Cc4ccc(OC)cc4)ccc31)[C@H](C(=O)N1CCN(c3ncccn3)CC1)[C@H]1C(=O)O[C@H](c3ccccc3)[C@H](c3ccccc3)N1[C@@H]2c1ccc(OCCO)cc1`, the composite z-score was 0.367 in experiment [1]; -0.473 in [2]; -0.006 in experiment [3]; 0.3 in experiment [4]; 1.35 in experiment [5]; 0.458 in [6]. In addition, the results for the composite z-score in experiment [7], in experiment [9] and in experiment [10] were 0.703, 0.383 and 0.28, respectively. Further, in [8], the z-score is 0.726 (inactive).
Turning to `CO[C@@H]1COC(=O)CC=C[C@@H](C)[C@@H]2C=C[C@H](O)[C@@H](COC(=O)CCC[C@H]1C)O2`, the composite z-score in [1] was -0.29; in experiment [2] it was 1.11; in [3], -0.146; in [4] it was -0.14; in experiment [5] it was -0.117; in experiment [6], -0.582. In addition, the composite z-score in experiment [7] is -0.167; in experiment [9], 0.246; in experiment [10], -0.261. Besides, the z-score in experiment [8] was -0.414 (inactive).
Consider `COCCOC(=O)N1C(=O)[C@@]2(c3cc(C#CC4(O)CCCCCC4)ccc31)[C@H](C(=O)N1CCN(c3ncccn3)CC1)[C@H]1C(=O)O[C@H](c3ccccc3)[C@H](c3ccccc3)N1[C@@H]2c1ccc(OCCO)cc1`, for which the composite z-score was -0.266 in [1]; 0.318 in experiment [2]; 0.192 in experiment [3]; 0.727 in experiment [4]; 1.24 in experiment [5]; 0.939 in experiment [6]. Also, the results for the composite z-score in [7], in [9] and in experiment [10] were 1.33, 0.517 and 0.107, respectively. Further, the z-score in experiment [8] was 0.401 (inactive).
With `O=C(NN=C1C[C@@H](O)[C@@H](O)[C@@H]2[C@@H]3C(=O)N(c4cccc(Oc5ccccc5)c4)C(=O)[C@@H]3CC[C@@H]12)OCc1ccccc1`, the composite z-score in experiment [1] is 0.103; in experiment [2] it was -0.336; in [3], -0.0891; in experiment [4], 0.0457; in experiment [5], 0.222; in experiment [6] it was 0.259. Further, the composite z-score in experiment [7] is -0.157; in [9] it was 0.274; in experiment [10], 0.2. The z-score in experiment [8] is 0.31 (inactive).
On to `COC(=O)[C@H]1COC(c2ccc(OCCCO)cc2)=N1`, for which the composite z-score in [1] is 0.971; in experiment [2], -0.354; in experiment [3] it was -0.0425; in experiment [4], -0.576; in [5], 0.115; in experiment [6], -0.0556. Besides, the composite z-score is 0.207 in experiment [7], 0.179 in experiment [9] and -0.0618 in experiment [10]. The z-score in [8] is 0.97 (inactive).
`COC(=O)[C@@H]1CC[C@H](C)[C@@H](c2ccc(C)cc2)N1C(=O)c1ccc(C=NOC(C)CN2CCCCc3nc(C)c(C)cc32)cc1` (stereo not given in full): the composite z-score in experiment [1] is 0.145; in [2], -0.859; in [3], -0.0959; in [4], 0.233; in [5], -0.199; in [6], 0.131. The composite z-score in [7] was 0.312; in [9], 0.165; in experiment [10], 0.226. Further, the z-score in experiment [8] was 0.204 (inactive).
Turning to `CC(C)CON=C1[C@H]2CCn3c(=O)n(-c4ccccc4)c(=O)n3[C@H]2[C@H](O)[C@@H]2O[C@H]12`, the composite z-score in experiment [1] was -0.358; in experiment [2] it was -0.0519; in experiment [3], -0.102; in [4], 0.325; in [5] it was 0.532; in [6], -0.0371. For the same molecule, the results for the composite z-score in experiment [7], in [9] and in experiment [10] were 0.323, 0.204 and -0.069, respectively. The z-score in [8] was -0.217 (inactive).
In the case of `COc1ccc(O[C@H]2C=C[C@@H](c3ccccc3)O[C@@H]2COC(=O)CCC(C)=NOC[C@@H](C)[C@H](OCc2ccccc2)C(C)C)cc1`, the composite z-score in experiment [1] is -0.404; in experiment [2] it was -0.48; in experiment [3], -0.171; in experiment [4], -0.14; in experiment [5], -1.1; in experiment [6], -1.09. In addition, the composite z-score in [7] was -1.02; in experiment [9], -0.504; in [10], -0.184. In addition, the z-score in [8] was 0.696 (inactive).
For `CCCNC(=O)[C@@H]1c2ccccc2C(=O)N(c2ccc(C)cn2)[C@H]1c1ccc(CO)cc1`, the composite z-score in experiment [1] is 0.901; in [2] it was 0.0211; in experiment [3] it was -0.176; in [4], -0.857; in experiment [5], -1.01; in [6], -0.465. Further, the composite z-score in experiment [7] is 1.4; in [9], -0.348; in experiment [10], -0.258. Moreover, the z-score in experiment [8] was 0.213 (inactive).
Consider `CC(C)CON=C1C[C@@H](O)[C@@H](O)[C@@H]2[C@@H]3C(=O)N([C@@H](C)c4ccccc4)C(=O)[C@@H]3CC[C@H]12`, for which the composite z-score in experiment [1] was -0.572; in experiment [2], -0.0881; in experiment [3] it was -0.0156; in experiment [4], 0.915; in experiment [5], 1.01; in experiment [6] it was 0.561. Also, the figures for the composite z-score in experiment [7], in [9] and in [10] were 1.1, 0.629 and 0.21, respectively. In addition, the z-score in experiment [8] was -0.997 (inactive).
On to `C=CCNC(=O)[C@H]1[C@@H]2C(=O)O[C@@H](c3ccccc3)[C@@H](c3ccccc3)N2[C@@H](c2ccc(O)cc2)[C@]12C(=O)N(C(=O)OCCOC)c1ccc(C#CC3=CCCCC3)cc12`, for which the composite z-score in [1] amounted to 0.484; in [2], 1.24; in experiment [3], 0.008; in experiment [4] it was 0.72; in experiment [5], 1.05; in [6], 2.03. The values for the composite z-score in experiment [7], in experiment [9] and in experiment [10] were 1.06, 2.01 and 1.75, respectively. In addition, the z-score in experiment [8] was -0.829 (inactive).
With `CC(CCC(=O)OC[C@H]1O[C@H](C#Cc2ccccc2)C=C[C@@H]1Oc1ccc(C)cc1)=NO[C@@H](C)c1cn([C@H](CO)Cc2ccccc2)nn1`, the composite z-score in experiment [1] is -0.583; in [2], 0.0364; in experiment [3], 0.0092; in experiment [4] it was 0.63; in experiment [5], 0.161; in experiment [6], 0.122. The composite z-score in experiment [7] was 0.0865; in experiment [9] it was 0.263; in experiment [10], -0.327. For the same molecule, in experiment [8], the z-score was 1.02 (inactive).
As for `O=C(CS)NCCCCCNC(=O)[C@@H]1C[C@@H]2C(=O)N[C@@H](Cc3ccccc3)C(=O)N2[C@@H]1c1ccc(O)cc1`, the composite z-score in [1] is 0.154; in experiment [2], 0.524; in experiment [3], -0.0766; in [4], 0.435; in experiment [5], -0.138; in [6] it was 0.67. For the same molecule, the composite z-score in experiment [7] is 1.36; in experiment [9], 0.0658; in [10], -0.0994. Further, the z-score in experiment [8] was 1.2 (inactive).
